# Hits are enriched below; roughly 3.1% of the tested compounds scored in any of these assays.
# EBV LMP1 NFkB = Epstein-Barr LMP1 NF-kappaB reporter inhibition | LMP1-induced NF-kappaB luciferase reporter cells, luminescence | inhibition, % at 12.5 µM | actives 0.69% (n = 350,000); in the data active = inhibition above about 41%; inconclusive = no clear call, values can overlap the other calls;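 note: 0% = neutral control wells and 100% = reference inhibitor control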
# LGR2 antag = Drosophila LGR2 receptor signaling inhibition | HEK293 LGR2, CRE-luciferase, bursicon-stimulated, 4 h | actives 0.35% (n = 380,000) | inhibition, % at 9.99 µM;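 active = drop in luminescence signal, shown as inhibition above about 50% in the replicate tests, limit read from the data, passing the limit was not always enough; inconclusive = probably only some replicates passing the limit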;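 note: agonist challenge used bursicon conditioned medium at about half maximal strength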
# EWS-Fli inh = blocks EWS/Fli oncoprotein-driven transcription. A673 NR0B1-luciferase reporter, viability-normalised. actives 0.67% (n = 350,000). inhibition, % at 12.6 µM;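 active = mean inhibition of at least 50% after viability correction, with every replicate also passing that limit; inconclusive = mean reaches 50% but only one of two replicates passes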;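 note: firefly luciferase signal divided by Alamar Blue viability fluorescence both relative to DMSO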
# TROY NFkB inh = blocks TROY-dependent signaling in reporter cells | AID 1347056 | actives 0.98% (n = 360,000) | Q293 LMP1-TROYcd NF-kB luciferase reporter, 4 h | inhibition, % at 10 µM;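 active = compounds whose plate-normalised and pattern-corrected inhibition of the luciferase reporter signal at the single screening dose is 50% or more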
# PAX8 reporter = inhibitors of PAX8 transcriptional activity in RMG-I cells. actives 1.2% (n = 360,000). inhibition, % at 12.6 µM. RMG-I TPO-luciferase reporter, SteadyGlo, 24 h;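 active = mean replicate inhibition at least 60% with every replicate also reaching 60%; inconclusive = only one of the two criteria is met; inactive = mean below 60% and not all replicates reaching 60%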;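 note: luciferase light reporting Pax8 driven TPO promoter activity; plate controls were median of neutral control wells for no effect and mitoxantrone controls for full effect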
# TWEAK-Fn14 inh = blocks TWEAK-Fn14 interaction in a reporter cell assay; TWEAK-stimulated Fn14 reporter cells, luciferase luminescence, 8 h; inhibition, % at 10 µM; actives 2% (n = 360,000); AID 1159606; in the data active = inhibition above about 50%
# Active calls of the source: *; ? = inconclusive; . = not tested or not shown.
SMILES,EBV LMP1 NFkB,LGR2 antag,EWS-Fli inh,TROY NFkB inh,PAX8 reporter,TWEAK-Fn14 inh
CO[C@H]1CN(C)C(=O)c2cc(NC(C)=O)ccc2OC[C@H](C)N(Cc2cccc(F)c2)C[C@H]1C,.,-2,-7,.,13,.
c1ccc(CNc2ccc(N3CCOCC3)cc2)cc1,-1,-10,-110,65*,-128,32
CCCCCCCn1c2c(c(=N)c3c1CCC3)CCCC2,41*,.,63*,48,94*,61*
COC(=O)c1sccc1NC(=O)c1cc(-c2cccc(C)c2)nc2ccccc12,-8,.,.,9,.,22
O=C(Cc1cccs1)Nc1nc2c(ccc3ccccc32)s1,-4,-56,.,-5,.,50*
Cc1ccc(C(=O)N2CCN(c3ccc(NC(=O)c4ccc5c(c4)OCCO5)cc3)CC2)cc1,19,-18,15,57*,13,76*
CO[C@@H]1CN(C)C(=O)c2cc(NC(=O)c3ccccc3F)ccc2OC[C@H](C)NC[C@H]1C,.,-2,0,.,-18,.
CCCCCCCCn1c(=O)c(C(=O)OC)c(N)c2ccccc21,.,15,10,40,4,47
Cc1noc(C)c1S(=O)(=O)N(C)C[C@@H]1OCCCC[C@@H](C)Oc2ccc(NC(=O)C3CCCCC3)cc2C(=O)N([C@H](C)CO)C[C@H]1C,.,2,16,.,-13,.
O=C(c1ccc(Cl)cc1)N1CCCCC(Sc2nnc(-c3ccc4c(c3)OCO4)o2)C1=O (stereo not drawn),75*,.,.,58*,70*,98*
CCC1CCCCN1C(=S)NN=C(C)c1ccccn1 (stereo not drawn),.,15,26,.,39,.
Cc1ccc(S(=O)(=O)Nc2ccc3c(c2)C(=O)N([C@@H](C)CO)C[C@@H](C)[C@@H](CN(C)Cc2ccc4c(c2)OCO4)OCCCC[C@H](C)O3)cc1,.,11,3,.,72*,.
C[C@@H]1CCCCO[C@@H](CN(C)S(=O)(=O)c2ccc(Cl)cc2)[C@H](C)CN([C@H](C)CO)C(=O)c2cc(N(C)C)ccc2O1,.,-8,-5,.,33,.
O=C(NC(c1ccccc1)c1c(O)ccc2ccccc12)c1ccccc1Cl (stereo not drawn),-8,-8,.,16,.,21
C[C@@H]1CN([C@@H](C)CO)C(=O)Cc2cc(NS(=O)(=O)c3ccccc3)ccc2O[C@@H]1CN(C)CC1CC1,.,9,-8,.,20,.
Cc1cc(C)c(S(=O)(=O)N2CCN(C(=O)CCOc3ccccc3C)CC2)c(C)c1,64*,-12,-13,25,-7,-34
COc1ccc2c(c1)c(C(C)=O)c(C)n2CCc1ccc(OC)c(OC)c1,7,4,-16,-19,-2,-26
Cc1cc2c(cc1C)C(c1ccccc1OC(C)C)CC(=O)N2 (stereo not drawn),1,-9,33,0,-48,0
COC(=O)N/N=C/c1c(C)c(C(=O)c2ccc(F)cc2)n2ccccc12,16,-8,.,15,2,10
COCc1cn(CC[C@@H]2CC[C@H](NC(=O)Nc3ccc(Cl)cc3)[C@@H](CO)O2)nn1,.,1,6,.,-21,.
Cc1nc(NCc2ccco2)c2c(C)c(C)sc2n1,-22,.,.,29,.,-27
O=C(Nc1cc(S(=O)(=O)Nc2ccc(Cl)cc2)ccc1O)c1ccc(S(=O)(=O)N2CCCCCC2)cc1,-10,8,12,57*,8,13
Nn1cnc2c(c1=O)C1(CCCCC1)Cc1ccccc1-2,-6,1,.,1,-3,12
CCOC(=O)C(CC)(CC)C(=O)/C=C/c1cccc(Br)c1,-27,.,.,2,.,59*
C[C@H]1CN([C@@H](C)CO)C(=O)c2cccc(NS(=O)(=O)c3cn(C)cn3)c2O[C@@H]1CN(C)C(=O)Nc1cccc2ccccc12,.,-2,39,.,.,.
SMILES,EBV LMP1 NFkB,LGR2 antag,EWS-Fli inh,TROY NFkB inh,PAX8 reporter,TWEAK-Fn14 inh
COc1ccc(OC)c(NC(=O)N2CCCc3ccccc32)c1,-3,-5,-3,76*,-61,44
Cc1ccc(-n2[nH]c(=O)c3cccnc32)cc1,-5,.,.,-4,-15,8
COc1ccc(NC(=O)Nc2ccc3c(c2)CC(=O)N([C@@H](C)CO)C[C@@H](C)[C@H](CN(C)Cc2ccc(Cl)c(Cl)c2)O3)cc1,.,11,11,.,72*,.
CC[n+]1c(/C=C/c2ccc(OC)c(OC)c2)ccc2ccccc21,-48,-19,-67,31,-103,-15
COc1ccc(NC(=O)Nc2ccc(F)c(F)c2)c(OC)c1,67*,17,-33,-30,-19,-21
O=C(Nc1ccc2c(c1)OCO2)N[C@@H]1CC[C@@H](CCNC(=O)C2CCOCC2)O[C@@H]1CO,.,1,-19,.,.,.
COCC(=O)N(C)C[C@H]1Oc2ncc(-c3ccccc3C)cc2C(=O)N([C@@H](C)CO)C[C@H]1C,.,8,-5,.,.,.
C/C=C/c1ccc(OCCCCOc2ccc(OC)cc2)c(OC)c1,-2,6,.,-1,-5,-14
CC(=O)N(C)C[C@H]1Oc2cc(-c3cccnc3)ccc2S(=O)(=O)N([C@@H](C)CO)C[C@H]1C,.,-14,0,.,-14,.
CN(C)C(=O)C[C@@H]1C[C@@H]2c3cc(NS(=O)(=O)c4ccc(F)cc4)ccc3O[C@@H]2[C@@H](CO)O1,.,-8,3,.,-2,.
CCOCc1c(C(=O)NC2=Nc3ccccc3NC(CC)=C2C(=O)OCC)oc2ccccc12,10,39,-8,17,80*,23
Cc1ccc(C2=NN3C(C2)c2ccccc2OC32C(=O)Nc3ccccc32)cc1 (stereo not drawn),-79,-54,.,-5,.,7
CCC(C)Oc1cc(-c2ccnc(Nc3cccc(Cl)c3)n2)ccn1 (stereo not drawn),-105,84*,25,44,-84,91*

# High-throughput results from PubChem.
